Data from PubChem BioAssay AID1159580 (chemical genetic matrix, 2015).
“And” between values parts separate entries of the source, which are not always exact repeats. Equal values may be shown once. In all, about 5,500 compounds went through this assay and about 2,000 (36%) were called active. Not shown: some 18% with an inconclusive outcome. Rule as the data show it: active = normalized growth mostly below about 0.91 (no sharp cut-off); inconclusive = no clear call, values can overlap the other calls; inactive = mostly above about 0.92. This is one part of the list.

Assay: chemical genetic growth profiling, strain panel (AID 1159580);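 also: tested at 20 µM; growth read once vehicle control cultures reached saturation at 30 °C; 1 = growth at the plate median or of vehicle wells; lower values mean less growth of the strain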
Settings: S. cerevisiae deletion strains, growth OD

Measured: normalized growth

CC(=O)O[C@]1(C(C)=O)CCC2C3C=C(C)C4=CC(=O)CCC4(C)C3CCC21C (stereo partly specified)
0.741 (active) and 0.98 (inactive): locus YJL095W, strain BCK1, stronger effect = lower value
0.917 (active) and 0.949 (inactive): locus YHR030C, strain SLT2, stronger effect = lower value
inactive: locus YAL021C, strain ccr4, stronger effect = lower value 1.04 | locus YAL026C, strain drs2, stronger effect = lower value 0.961 | locus YAL030W, strain snc1, stronger effect = lower value 0.959 | locus YBL061C, strain skt5, stronger effect = lower value 0.932 | locus YBR009C, strain hhf1, stronger effect = lower value 0.916 | locus YBR021W, strain FUR4, stronger effect = lower value 0.924 | locus YBR023C, strain chs3, stronger effect = lower value 0.92 | locus YBR171W, strain sec66, stronger effect = lower value 0.926 | locus YBR229C, strain ROT2, stronger effect = lower value 0.985 | locus YBR231C, strain swc5, stronger effect = lower value 0.933 | locus YBR279W, strain paf1, stronger effect = lower value 0.993 | locus YCL011C, strain gbp2, stronger effect = lower value 0.975 | locus YCL016C, strain dcc1, stronger effect = lower value 0.971 | locus YCL029C, strain bik1, stronger effect = lower value 0.958 | locus YCL069W, strain vba3, stronger effect = lower value 0.929 | locus YCR088W, strain abp1, stronger effect = lower value 0.958 | locus YDL005C, strain med2, stronger effect = lower value 0.934 | locus YDL035C, strain GPR1, stronger effect = lower value 0.908 | locus YDL040C, strain nat1, stronger effect = lower value 0.968 | locus YDL074C, strain BRE1, stronger effect = lower value 0.784 | locus YDL101C, strain DUN1, stronger effect = lower value 0.982 | locus YDL134C, strain PPH21, stronger effect = lower value 0.996 | locus YDL185W, strain tfp1, stronger effect = lower value 0.984 | locus YDL192W, strain arf1, stronger effect = lower value 0.957 | locus YDR001C, strain nth1, stronger effect = lower value 0.964 | locus YDR069C, strain doa4, stronger effect = lower value 0.978 | locus YDR101C, strain arx1, stronger effect = lower value 0.969 | locus YDR150W, strain NUM1, stronger effect = lower value 0.993 | locus YDR159W, strain sac3, stronger effect = lower value 0.892 | locus YDR195W, strain ref2 0.976 | locus YDR297W, strain sur2, stronger effect = lower value 0.951 | locus YDR318W, strain mcm21, stronger effect = lower value 0.92 | locus YDR334W, strain swr1, stronger effect = lower value 0.962 | locus YDR335W, strain msn5, stronger effect = lower value 0.957 | locus YDR388W, stronger effect = lower value 0.975 | locus YEL003W, strain gim4, stronger effect = lower value 0.941 | locus YEL037C, strain rad23, stronger effect = lower value 0.969 | locus YEL061C, strain CIN8 (second series), stronger effect = lower value 0.959 | locus YEL061C, strain CIN8, stronger effect = lower value 0.989 | locus YER015W, strain faa2, stronger effect = lower value 0.971 | locus YER016W, strain bim1, stronger effect = lower value 0.966 | locus YER110C, stronger effect = lower value 0.958 | locus YER111C, strain swi4, stronger effect = lower value 0.963 | locus YER155C, strain BEM2, stronger effect = lower value 1.01 | locus YFR010W, strain ubp6, stronger effect = lower value 0.961 | locus YGL078C, strain dbp3, stronger effect = lower value 0.992 | locus YGL167C, strain pmr1, stronger effect = lower value 0.955 | locus YGL173C, strain kem1, stronger effect = lower value 0.92 | locus YGL227W, strain vid30, stronger effect = lower value 0.968 | locus YGL240W, strain doc1, stronger effect = lower value 0.925 | locus YGL248W, strain PDE1, stronger effect = lower value 0.992 | locus YGL253W, strain hxk2, stronger effect = lower value 0.915 | locus YGR252W, strain gcn5, stronger effect = lower value 0.862 | locus YHR013C, strain ard1, stronger effect = lower value 0.998 | locus YHR027C, strain rpn1, stronger effect = lower value 0.981 | locus YHR079C, strain IRE1 (second series), stronger effect = lower value 0.969 | locus YHR079C, strain IRE1, stronger effect = lower value 0.958 | locus YHR094C, strain hxt1, stronger effect = lower value 0.98 | locus YHR129C, strain ARP1, stronger effect = lower value 0.94 | locus YHR200W, strain rpn10, stronger effect = lower value 0.956 | locus YIL066C, strain RNR3, stronger effect = lower value 0.878 | locus YIL073C, strain SPO22, stronger effect = lower value 0.887 | locus YIL125W, strain kgd1, stronger effect = lower value 0.982 | locus YIR030C, strain dcg1, stronger effect = lower value 0.973 | locus YJL092W, strain hpr5, stronger effect = lower value 0.944 | locus YJL095W, strain BCK1 (second series), stronger effect = lower value 0.931 | locus YJL115W, strain asf1, stronger effect = lower value 0.973 | locus YJL134W, strain LCB3, stronger effect = lower value 0.989 | locus YJL154C, strain vps35, stronger effect = lower value 0.964 | locus YJL164C, strain tpk1, stronger effect = lower value 0.951 | locus YJL168C, strain set2, stronger effect = lower value 0.969 | locus YJL187C, strain SWE1 (second series), stronger effect = lower value 0.98 | locus YJR066W, strain TOR1, stronger effect = lower value 0.929 | locus YJR075W, strain HOC1, stronger effect = lower value 0.952
active: locus YAL013W, strain DEP1, stronger effect = lower value 0.897 | locus YDR137W, strain rgp1, stronger effect = lower value 0.775 | locus YDR162C, strain NBP2, stronger effect = lower value 0.804 | locus YDR392W, strain spt3, stronger effect = lower value 0.445 | locus YDR502C, strain sam2, stronger effect = lower value 0.904 | locus YER155C, strain BEM2 (second series), stronger effect = lower value 0.859 | locus YER167W, strain BCK2, stronger effect = lower value 0.88 | locus YGL086W, strain mad1, stronger effect = lower value 0.91 | locus YGR078C, strain PAC10, stronger effect = lower value 0.836 | locus YGR135W, strain pre9, stronger effect = lower value 0.883 | locus YGR229C, strain SMI1, stronger effect = lower value 0.643 | locus YHR142W, strain chs7, stronger effect = lower value 0.815 | locus YJL129C, strain trk1, stronger effect = lower value 0.854 | locus YJL166W, strain qcr8, stronger effect = lower value 0.863 | locus YJR043C, strain POL32, stronger effect = lower value 0.85
